Source: PubChem BioAssay (National Center for Advancing Translational Sciences (NCATS))
ATXN viability – reduces viability in counter-screen for ATXN expression inhibitors. S2 cells (HEK-293 line with an ATXN2-luciferase reporter) viability, CellTiter-Fluor protease fluorescence, 24 h. Potency, µM (titrated, usually from 56.7 µM), hits mostly cytotoxic. actives 0.49% (n = 400,000); note: nearly all actives have a fitted effect of over 40% in size
ATXN2 expr inh – reduces ATXN2 reporter expression in HEK-293 cells | HEK-293 ATXN2-luciferase reporter, luminescence, 24 h | Potency, µM (titrated, usually from 57 µM), for the others: at the highest dose activity change, negative = inhibition, hits mostly inhibitors | actives 0.72% (n = 360,000); note: % is set by controls: 0 for no effect and ±100 for the full control effect; nearly all actives have a fitted effect of over 55% in size
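qHTS (up to 57 uM final) was run with 24 h compound exposure of reporter cells at 37 °C. Each well was multiplexed: SteadyGlo luminescence measured ATXN2-luciferase expression after a fluorogenic Gly-Phe-AFC viability readout (25 uM final).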
TDP1 cell noCPT – qHTS for Inhibitors of human tyrosyl-DNA phosphodiesterase 1 (TDP1): qHTS in cells in absence of CPT; DT40 Tdp1-/- hTDP1 cells, no CPT, ATP luminescence, 48 h; Potency, µM (highest dose often 46.2 µM), inactives show at the highest dose activity change, negative = growth inhibition, most hits filed as inhibitors; actives 15% (n = 420,000); AID 686978, 2013; note: % is set by controls: 0 for no effect and ±100 for the full control effect; nearly all actives have a fitted effect of over 55% in size
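Chicken DT40 Tdp1-/- cells complemented with human TDP1, screened without camptothecin (DMSO vehicle only), 400 cells/well. Compounds pin-transferred, cells incubated at 37 °C for at least 48 hr. Growth read as ATP-dependent luminescence (CellTiter-Glo, 30 min at RT).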
HepG2 tox – kills HepG2 cells in TGF-b inhibitor counter-screen. Potency, µM (titrated, usually from 46.1 µM), inactives show at the top dose activity change, negative = cytotoxicity, usual class: cytotoxic. HepG2 CAGA-GFP viability, ATP luminescence, 18 h. actives 0.76% (n = 410,000)
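HepG2 CAGA-GFP cells (1000/well, DMEM with 1% FBS) received compound, then TGF-beta at 500 pg/mL final, and were incubated 18 hours at 37 degrees C. Viability was read by CellTiter-Glo luminescence. Media-only wells were set as complete cell-killing and DMSO as no toxicity.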
TGFb inhibitor – TGF-b pathway inhibition. HepG2 CAGA-GFP TGF-b/SMAD3 reporter, GFP fluorescence, 18 h; TGF-beta stimulated, 500 pg/mL final. Potency, µM (top dose mostly 46.1 µM), without a hit: at the top dose activity, negative = inhibition, hits mostly inhibitors. actives 1.2% (n = 410,000). AID 588855; note: % is set by controls: 0 for no effect and ±100 for the full control effect; nearly all actives have a fitted effect of over 65% in size
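Cell-based qHTS in HEPG2 carrying a CAGA-GFP Smad reporter; compounds added before 500 pg/mL final TGF-beta, 18 h incubation at 37 degrees C, GFP fluorescence quantified per cell by imaging cytometry.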
DT40 TDP1 CPT – growth inhibition of DT40 Tdp1-/-;hTDP1 cells with camptothecin (screen for TDP1 inhibitors) | chicken DT40 Tdp1-/-;hTDP1 cells + 20 nM CPT, ATP luminescence, 48 h | Potency, µM (top dose mostly 46.2 µM), for the others: at the top dose activity change, negative = growth inhibition, hits mostly inhibitors | actives 12% (n = 420,000); note: % is set by controls: 0 for no effect and ±100 for the full control effect; nearly all actives have a fitted effect of over 55% in size
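Chicken DT40 Tdp1-/- cells stably complemented with human TDP1 were seeded at 400 cells/well in medium containing 20 nM camptothecin, exposed to pin-transferred compounds, and grown at 37 °C for at least 48 hr. Viability was read as ATP luminescence.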
Starred values were filed as active, the others as inactive; i = inactive; ? = inconclusive; · = no result shown. Sampled rows, rich in hits. Any-hit rate of the full collection: about 17%. Calls come from the whole dose curve; as a rule, active = well fitted curve in the direction sought with a large enough effect; inconclusive = small, poorly fitted or top-dose-only effect, or another doubt; inactive = no such curve, though single readings can be large; an effect the other way counts as inactive or inconclusive. Potency is the fitted concentration of half-maximal effect.

SMILES	ATXN viability	ATXN2 expr inh	TDP1 cell noCPT	HepG2 tox	TGFb inhibitor	DT40 TDP1 CPT
CCOCCOC(=O)c1[nH]c2c(c1C)C(=O)CC(c1ccc(N(C)C)cc1)C2 (stereo not drawn)	i	-19%	?	25%	9%	23µM*
COc1ccccc1-c1nc(S(=O)(=O)c2ccc(Cl)cc2)c(N(C)C)o1	i	-1%	2%	1%	-9%	-6%
COc1ccc(C(=O)/C=C/c2ccc(O)cc2)c(O)c1CC=C(C)C	·	?	?	-82%	?	13µM*
COc1cccc(-c2ccc3c(N)c(C(=O)Nc4ccccc4C)sc3n2)c1	·	?	23µM*	-21%	?	?
CC(=O)Nc1ccc(C(=O)Nc2cccc(S(=O)(=O)N(C)c3ccccc3)c2)cc1	i	?	?	-20%	-14%	18µM*
Cc1nccn1CCCNC(=O)C1CCC(=O)N(Cc2ccccc2F)C1 (stereo not drawn)	i	18%	19%	8%	-7%	-1%
CC[C@H](NC(=O)CC[C@H]1O[C@@H](n2cnc3c(NC(=O)c4ccccc4)ncnc32)[C@H](O)[C@@H]1O)c1ccccc1	i	-4%	-1%	6%	0%	-29%
CC(C)CC(N)c1csc(Nc2ccc(C(=O)c3ccccc3)cc2)n1 (stereo not drawn)	?	?	16µM*	16µM*	18µM*	?
Cc1ccccc1NC(=O)c1sc2nc(-c3ccncc3)ccc2c1N	i	20µM*	16µM*	-39%	2%	-88%
O=Nc1c2cc(-c3ccccc3)[nH]nc-2c2ccccc12	?	·	21µM*	-59%	2%	21µM*
COc1ccc(C(C)=O)cc1CSc1nnc(Nc2ccc(C)cc2)s1	i	-12%	23µM*	-1%	?	?
Cc1ccc(NC(=S)N=Nc2c(O)n(C)c3ccc(S(=O)(=O)N4CCOCC4)cc23)cc1C	i	-20%	3.7µM*	-3%	8%	2.1µM*
Cc1ccccc1NC(=O)CN1CCN(C(=O)c2ccco2)CC1	i	6%	18%	-1%	0%	3%
COc1cccc(Nc2cc(N3CCOCC3)c3nonc3c2[N+](=O)[O-])c1	i	7%	18µM*	5%	2%	21µM*
c1ccc(CN2CCC(Nc3nc(-c4cccs4)nc4ccccc34)CC2)cc1	·	·	18µM*	-117%	?	8.2µM*
CCCc1cnc2c(c1SCC(=O)Nc1ccccc1F)c(=O)n(C)c(=O)n2C	i	-7%	23µM*	-6%	-6%	?
O=C(Nc1noc2ccccc12)c1ccc(F)cc1	·	·	-19%	-66%	·	-4%
COc1ccc(Cn2c(SCc3ccc(C(=O)NCCc4ccccc4)cc3)nc3cccnc32)cc1	·	·	?	-43%	-43%	?
COc1ccc(CCNC(=S)NC2CCN(Cc3ccccc3)CC2)cc1	i	0%	23µM*	-27%	-13%	?
CN(CC(=O)NC(=O)NCc1ccco1)Cc1nc2ccccc2c(=O)[nH]1	i	3%	1.6µM*	-1%	?	4.6µM*
COc1cc(N=C2C(=O)N3c4c(cccc42)C(C)=CC3(C)C)cc(OC)c1	i	1%	5.2µM*	-6%	?	6.5µM*
